Screens from PubChem BioAssay.
A selection: hits, their analogues and other compounds. The true share with any hit is near 11%.
NPR1 antag = Natriuretic polypeptide receptor (hNpr1) antagonism - Primary qHTS. 76,000 tested, 1.6% active. HEK293 hNpr1 GloSensor cGMP, ANP-stimulated luminescence. AID 1347048, 2019. Potency, µM (series often up to 46.3 µM), inactives show at the top dose activity change, negative = inhibition, hits mostly inhibitors; calls by dose curve; note: nearly all actives have a fitted effect of over 60% in size
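Compound pre-incubated 30 min at room temperature on GloSensor-loaded HEK293 cells stably carrying hNpr1 and the pGS-40F cGMP biosensor. Stimulation uses hNppA at 0.1 nM final; luminescence is taken at baseline and 20 min post-agonist.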
3T3 cytotox = Cytotoxic Profiling in NIH 3T3 Cell Line of Diverse Libraries Using Quantitative High-Throughput Screening. NIH 3T3 viability, CellTiter-Glo ATP luminescence, 48-72 h. Potency, µM (titrated, usually from 96.7 µM), for inactives: at the top dose activity change, negative = cytotoxicity, actives largely listed as inhibitors. 94,000 tested, 4.3% active. AID 1345082, 2018; note: nearly all actives have a fitted effect of over 55% in size
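Mouse fibroblast NIH 3T3 cells, 400 per well, received compound via pintool and were incubated for 48 or 72 hr prior to CellTiter-Glo ATP luminescence measurement.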
Luciferase inh = Firefly luciferase inhibition profiling of diverse chemical library using quantitative high-throughput screening; Luciferin 4-monooxygenase (Photinus pyralis), P08659; purified P. pyralis luciferase, luminescence, biochemical; Potency, µM (top dose mostly 115 µM), hits mostly inhibitors; 76,000 tested, 2.5% active; AID 1347043, 2019; note: nearly all actives have a fitted effect of over 65% in size
Target sequence (P08659 whole entry, looked up): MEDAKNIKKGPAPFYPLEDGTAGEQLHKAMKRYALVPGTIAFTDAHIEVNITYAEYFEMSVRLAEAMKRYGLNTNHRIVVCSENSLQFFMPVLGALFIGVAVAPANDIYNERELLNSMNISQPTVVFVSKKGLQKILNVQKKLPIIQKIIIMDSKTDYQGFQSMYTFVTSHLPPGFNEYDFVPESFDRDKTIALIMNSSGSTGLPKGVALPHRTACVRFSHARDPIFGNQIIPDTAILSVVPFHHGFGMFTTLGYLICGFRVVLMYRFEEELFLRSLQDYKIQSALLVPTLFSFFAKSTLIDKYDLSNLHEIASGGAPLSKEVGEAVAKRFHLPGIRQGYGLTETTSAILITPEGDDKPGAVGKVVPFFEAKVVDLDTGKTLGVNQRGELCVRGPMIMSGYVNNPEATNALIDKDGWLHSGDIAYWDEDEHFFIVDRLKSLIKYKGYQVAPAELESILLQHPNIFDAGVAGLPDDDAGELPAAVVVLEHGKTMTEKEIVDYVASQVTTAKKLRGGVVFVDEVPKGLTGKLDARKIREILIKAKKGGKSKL
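FLuc 10nM, D-luciferin 10uM, ATP 10uM, Mg acetate 10mM, Tris acetate pH 7.5, Tween/BSA; cpd qHTS; enzyme added last; CCD luminescence.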
HEK cytotox = Cytotoxic Profiling in HEK 293 Cell Line of Diverse Libraries Using Quantitative High-Throughput Screening | HEK 293 viability, ATP luminescence (CellTiter-Glo), 48-72 h | Potency, µM (titrated, usually from 115 µM), without a hit: at the highest dose activity change, negative = cytotoxicity, usual class: inhibitors | 94,000 tested, 6.6% active | AID 1345083, 2018; note: nearly all actives have a fitted effect of over 60% in size
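Viability of HEK 293 cells, plated at 250 cells/well, was judged by cellular ATP after compound treatment for 48 or 72 hr. Luminescence was imaged 10 min after CellTiter-Glo addition at room temperature.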
The depositor's hits bear a star; i = inactive; ? = inconclusive; . = no result given; [ ] = dose if it differs, or a comment. Unless noted, calls come from the whole dose curve; as a rule, active = well fitted curve in the direction sought with a large enough effect; inconclusive = small, poorly fitted or top-dose-only effect, or another doubt; inactive = no such curve, though single readings can be large; an effect the other way counts as inactive or inconclusive. % is set by controls: 0 for no effect and ±100 for the full control effect; potency is the fitted concentration of half-maximal effect.

SMILES | NPR1 antag | 3T3 cytotox | Luciferase inh | HEK cytotox
CC1=C[C@@H](CN2CCN(CCO)CC2)[C@H](C(C)C)C[C@H]1Cc1nnc(-c2ccccc2F)o1 | 1% | ? | i | ?
COCCc1noc([C@@H]2CN(Cc3ccc4c(c3)CCO4)C[C@H]2CO)n1 | -1% | -18% | i | -21%
COc1cc(F)ccc1-c1nc(-c2c(C)noc2C)cc2[nH]c(C)cc12 | 0%[70.6 µM] | 35µM* | i | ?
Cc1cc(C)cc(C(=O)NC2CCCN(c3cc(-c4ccc(F)cc4)[nH]n3)C2)c1 (centres undefined) | -10% | ? | i | 45µM*
COc1ccccc1-c1nnc2ccc(C(=O)N3CCOCC3)cn12 | . | 2%[138 µM] | . | -1%[172 µM]
O=C(C1CCOCC1)N1CCc2c(n(Cc3ccccc3)n(-c3ccccc3)c2=O)C1 | -1%[70.6 µM] | 100µM* | i | 4%[172 µM]
Cc1ncoc1C(=O)NCc1cc(Cl)cc2c(C)c(-c3ccccc3)[nH]c12 | 2.8µM* | ? | ? | ?
COc1ccc(-c2noc(CC3CCN(C(=O)C4CC4)CC3)n2)cc1 | ? | ? | i | ?
O=C(CNC(=O)c1ccc(-c2cnc3ccccc3c2)cc1)NCc1ccc2c(c1)OCO2 | . | -26% | . | 50µM*
O=C(NCCNC(=O)c1ccc(C(F)(F)F)cc1)c1ccc(-c2cncnc2)cc1 | . | -8% | . | i
COc1cccc(Nc2cnc3ccc(-c4ccc(OC)c(OC)c4)nn23)c1 | -12%[70.6 µM] | 22µM* | i | 56µM*
CN1[C@@H](c2ccc(Cl)cc2)[C@@H](C(=O)NCCc2cnc[nH]2)C[C@@]1(C)C(=O)O | 2% | i | i | 1%
O=C(Nc1ccc(C2(C(=O)NCc3ccccn3)CCCCC2)cc1)C1CC1 | 7% | -8% | i | ?
COc1cccc(-c2ccc(CN3CCCC(NC(=O)c4ccccn4)C3)cc2)c1 (centres undefined) | . | ? | . | 25µM*
O=c1c2nc(-c3cccc(O)c3)ccc2ncn1Cc1ccccn1 | -2%[70.6 µM] | 20µM* | i | -19%[172 µM]
COCCn1ccc2c(C3=CCOCC3)nc(-c3cccc(N4CCOCC4)c3)cc21 | 2%[70.6 µM] | 45µM* | i | ?
COC1CCCN(c2cc(-c3ccc(Cl)cc3)nc3c(C)noc23)C1 (centres undefined) | 1%[70.6 µM] | ? | i | 56µM*
Cn1ccc(C(=O)N2CCC3(CC2)OC(=O)N(Cc2ccccc2C#N)C3(C)c2ccccc2)n1 (centres undefined) | -2% | ? | i | -11%
COCCc1noc(-c2nc(-c3ccc4c(c3)OCO4)no2)n1 | -17% | -4% | 18µM* | ?
O=C(N[C@H]1CO[C@H]2[C@@H]1OC[C@@H]2Nc1nccc(-c2cccs2)n1)c1ccccc1 | ? | ? | i | 79µM*
Cc1nn(-c2ccc(C(F)(F)F)cc2)c(C)c1[C@@H]1C=C[C@@H](NC(=O)CSCC(=O)O)C1 | -2% | -14% | i | ?
c1cncc(-c2nc3c(c(NCc4ccccc4-n4ccnc4)n2)CNC3)c1 | 5% | -5% | i | -16%
COc1ccc(N2C(=O)CSC23CCN(C(=O)Nc2ccc([N+](=O)[O-])cc2)CC3)cc1 | -4% | ? | i | 25µM*
COc1ccccc1NC(=O)CC1CCCN(c2cnn(CC3CC3)c(=O)c2)C1 (centres undefined) | -20% | 35µM* | i | 1%
COc1cccc2c1OCC(CNC(=O)CCN1Cc3ccccc3C1=O)C2 (centres undefined) | -1% | -8% | i | -7%
SMILES | NPR1 antag | 3T3 cytotox | Luciferase inh | HEK cytotox
COc1ccc(C(=O)NCCC2CCN(C(=O)Nc3ccccc3)CC2)cc1OC | 3% | 3% | i | -6%
COc1cccc(-c2cc(C(=O)NCC3CCCCC3)c3cnn(C)c3n2)c1 | . | ? | . | 40µM*
O=C1NCc2ccccc2CC12CCN(Cc1ccncc1Cl)CC2 | . | -1% | . | -19%
COCc1ccc2c(c1)c(OC(C)(C)C(=O)NCCc1ccccn1)nn2Cc1ccccc1 | -11% | ? | i | ?
COc1ccc(-c2cn3c(n2)CO[C@@H](CNC(=O)C2CCCC2)C3)cc1 | -4%[70.6 µM] | -6%[138 µM] | 28µM* | -17%[172 µM]
CC(Oc1ccccc1)C(=O)N1CCCN(c2cc(-c3ccc(Cl)cc3)[nH]n2)CC1 (centres undefined) | ? | ? | i | 40µM*
O=C1CO[C@H]2CCN(CCCc3ccccc3)CC[C@@H]2N1c1ccccc1 | -26%[70.6 µM] | 89µM* | i | 100µM*
CCc1ccc(CNC(=O)C2CCN(c3cc(C(F)(F)F)nc(C)n3)CC2)cc1 | -9% | ? | i | ?
O=C1CCN(CC(O)Cc2ccccc2)c2cc3c(cc2CN1Cc1ccccc1)OCO3 (centres undefined) | . | ? | . | 40µM*
COc1cccc(Nc2cnc3ccc(-c4ccccc4OC)nn23)c1 | -3%[70.6 µM] | ? | i | 79µM*
O=C(NCc1cccc(F)c1)C1CCCN1C(=O)c1cccc(-c2ccccn2)c1 (centres undefined) | . | -9% | . | -8%
Fc1ccccc1-c1n[nH]c2c1CN(Cc1cccn1-c1nccs1)CC2 | -11% | -34% | i | ?
CC1=C[C@@H](CN2CCN(c3ccccn3)CC2)[C@H](C(C)C)C[C@H]1Cc1nnc(-c2cncn2C)o1 | -2% | ? | i | 32µM*
COc1ccc(-c2cc(C[C@H]3CNCC[C@H]3CC(=O)NCc3ccccc3)no2)cc1 | -19%[70.6 µM] | 112µM* | i | 89µM*
N#CC1(c2ccc(-c3cccc(CN4CCOCC4)c3)cc2)CCCC1 | -8% | ? | 35µM* | ?
COc1ccc2c(c1)OCC(CNC(=O)c1cnn3ccccc13)C2 (centres undefined) | 23% | ? | i | ?
Cc1ccccc1C(=O)N1CCN(C(=O)c2nc3cccnc3n(Cc3ccccc3)c2=O)CC1 | . | -8% | . | i
Cc1nn2c(c1-c1cccc3cn[nH]c13)N(C(=O)Cc1ccccc1)CCC2 | -25%[70.6 µM] | 45µM* | i | -26%[172 µM]
CCc1cccc(NC(=O)Cn2c(-c3ccc(Cl)cc3)nc(C)c(CCO)c2=O)c1 | -17% | -23% | i | ?
COCCN1C(=O)[C@@H]2C[C@@H](CN2Cc2ccc3ccccc3n2)Oc2ccccc21 | -16%[70.6 µM] | 100µM* | ? | ?
Cc1noc([C@@H]2CN(Cc3ccccc3OC(C)C)C[C@H]2CO)n1 | 1% | -17% | i | -14%
COCCNC(=O)c1cccc2c1CCN2C(=O)C1CC1 | 8% | 2% | i | -2%
COCCNC(=O)c1nc2sccn2c1-c1ccc(C)cc1 | . | -33%[138 µM] | . | ?
